The text below walks through data of PubChem BioAssay (NCI).

SMILES strings stand for the structures. About 83,000 compounds went through this panel and 20% of them were active in at least one assay; those are over-represented in the sample as a whole.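 Single-dose data. Exposure time 48 hours. Values below 10 considered active.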 Unmarked numbers belong to inactive results. The source made the active and inactive calls.

What all share (assay): NCI-60 one-dose screen, 48 h (100 = growth as untreated, 0 = no growth, -100 = all killed)
Assay [1] relates to NCI-H226 lung. As to conditions: 10 µM unless noted.
Assay [2] deals with NCI-H460 lung. As to conditions: 10 µM unless noted.
The test system of assay [3] is 786-0 renal. To be noted: 10 µM unless noted.
For assay [4], the system named is MDA-MB-231 breast. As to conditions: 10 µM unless noted.
Assay [5] deals with SF-268 CNS. As to conditions: 10 µM unless noted.
For assay [6], the system named is SF-539 CNS. As to conditions: 10 µM unless noted.
For assay [7], the system named is M14 melanoma. As to conditions: 10 µM unless noted.
Assay [8] relates to HCT-15 colon. To be noted: 10 µM.
Assay [9] concerns UACC-62 melanoma. As to conditions: 10 µM unless noted.
In assay [10] the test system is UO-31 renal. To be noted: 10 µM unless noted.
Assay [11] concerns TK-10 renal. As to conditions: 10 µM unless noted.
Assay [12] concerns ACHN renal. To be noted: 10 µM unless noted.
Assay [13] has as its system HL-60(TB) leukemia. As to conditions: 10 µM unless noted.
Assay [14] has as its system NCI/ADR-RES ovarian. To be noted: 10 µM unless noted.
For assay [15], the system named is T-47D breast. To be noted: 10 µM unless noted.
In assay [16] the test system is MDA-MB-435 melanoma. As to conditions: 10 µM unless noted.
Assay [17] deals with SW-620 colon. As to conditions: 10 µM unless noted.
Assay [18] has as its system MCF7 breast. To be noted: 10 µM unless noted.
The test system of assay [19] is HCT-116 colon. As to conditions: 10 µM unless noted.
Assay [20] relates to KM12 colon. As to conditions: 10 µM unless noted.

For the compound `C/C(=N/OC(=O)N(C)C)c1cc(Cl)ccc1Cl`, the growth is 99.4% in assay [1]; 105% in assay [2]; 97.8% in [3]; 111% in assay [4]; 99.4% in assay [5]; 103% in [6]. Also, the growth in assay [7] was 109%; in [8], 100%; in [9] it was 108%; in [10], 77.4%; in [11], 97.7%; in [12], 100%. Also, the growth in assay [13] was 95.1%; in assay [14], 99.4%; in assay [15], 96.7%; in assay [16], 99.2%; in [17] it was 101%; in assay [18] it was 97.8%. Besides, the growth in [19] is 101%; in assay [20] it was 106%.
`CNC(=O)Oc1ccccc1-c1ccccc1`: the growth in assay [1] was 113%; in [2] it was 112%; in assay [3], 95.9%; in assay [4], 114%; in [5], 100%; in assay [6], 104%. Moreover, the growth in assay [7] was 99.7%; in assay [8], 106%; in assay [9], 102%; in assay [10], 81.8%; in [11], 90.5%; in assay [12] it was 108%. Further, the growth was 94.8% in [13]; 108% in assay [14]; 105% in [15]; 99.3% in [16]; 103% in assay [17]; 106% in assay [18]. In addition, the values for the growth in [19] and in assay [20] were 99% and 102%, respectively.
For the compound `O=C(O)CNC(=O)c1ccccc1`, the growth in assay [1] was 109%; in assay [2], 103%; in assay [3] it was 100%; in assay [4], 110%; in assay [5], 107%; in assay [6] it was 89%. In addition, the growth in [7] was 99.4%; in assay [8], 98%; in assay [9], 103%; in assay [10], 95.8%; in assay [12], 102%; in assay [14], 101%. Also, the growth in assay [15] was 104%; in assay [16], 100%; in assay [17], 99.7%; in [18], 104%; in [19], 98.2%; in assay [20], 105%.
Turning to `N#[N+]c1cnc([O-])[nH]c1=O`, the growth is 88% in [1]; 107% in assay [2]; 93.9% in assay [3]; 95.5% in assay [4]; 97.5% in assay [5]; 97.5% in assay [6]. Also, the growth in [7] is 108%; in assay [8] it was 89.1%; in [9], 85.6%; in [10], 39%; in assay [11], 92.6%; in assay [12], 94.4%. Moreover, the growth in assay [13] is 67.4%; in assay [14], -8.91% (active); in assay [15] it was 101%; in [16] it was 106%; in [17] it was 89%; in assay [19], 108%. The growth in assay [20] is 100%.
With `CCCCCN(CCCCC)CC(O)c1ccc(C)c(Cl)c1` (configuration not stated), the growth in assay [1] is 84.4%; in assay [2], 101%; in assay [3], 98.2%; in assay [4] it was 97.4%; in assay [5] it was 106%; in assay [6], 101%. Further, the growth in assay [7] was 96%; in [8] it was 99.9%; in assay [9], 90.5%; in assay [10], 88.3%; in assay [11] it was 98.5%; in assay [12], 92.7%. Further, the growth was 116% in assay [13]; 104% in assay [14]; 91.2% in assay [15]; 104% in [16]; 103% in assay [17]; 95.5% in assay [18]. Moreover, the growth in assay [19] was 82.1%; in assay [20] it was 105%.
Take `Cc1cc(NC(=O)NCCOc2ccc(N3C(N)=NC(N)=NC3(C)C)cc2Cl)ccc1S(=O)(=O)F`: the growth in assay [1] was 91.3%; in assay [2] it was 9.44% (active); in assay [3], 35.3%; in assay [4], 58%; in assay [5] it was 29%; in assay [6] it was 33.6%. The growth in [7] is 32.1%; in assay [8], 92%; in assay [9], 22%; in [10], 81.6%; in [11], 35.3%; in assay [12] it was 94.2%. Besides, the growth in [13] was 18.1%; in assay [14], 102%; in assay [15], 50%; in [16] it was 18.8%; in assay [17], 23.4%; in assay [18] it was 4.3% (active). The growth in assay [19] is 13.9%; in assay [20], 20.1%.
As to `CCC[CH2][Sn]1([CH2]CCC)[O]C(=O)c2cccc([N+](=O)[O-])c2C(=O)[O]1`, the growth in assay [1] was -83.1% (active); in assay [2], -5.56% (active); in assay [3], -97.3% (active); in assay [4] it was -89.1% (active); in assay [5], -90.1% (active); in [6], -99.5% (active). Further, the growth in assay [7] was -89.2% (active); in assay [8], -85.5% (active); in assay [9], -88.3% (active); in assay [10], -100% (active); in assay [11] it was -95.7% (active); in assay [12], -100% (active). Also, the growth in [13] was -48.2% (active); in [14] it was -54.4% (active); in assay [15], -76.3% (active); in [16], -99.2% (active); in [17], -54.6% (active); in [18], -99% (active). Besides, the growth is -100% (active) in assay [19] and -83.9% (active) in assay [20].
Consider `O=C(CF)N(O)c1ccc(/C=C/c2ccccc2)cc1`, for which the growth in [1] was -22.9% (active); in assay [2] it was 13%; in [3] it was 8.73% (active); in [4], 73.4%; in assay [5] it was 42.5%; in assay [6], 36.2%. Besides, the growth in assay [7] is 43.2%; in assay [8], 66.6%; in assay [9], 23.4%; in assay [10] it was 36.2%; in assay [11], 67.4%; in [12], 13.9%. The growth in [13] is 13.4%; in assay [14], 44.1%; in [15] it was 26%; in assay [16], 72.3%; in assay [17], 56.5%; in assay [18] it was 16.5%. For the same compound, the growth is 11.5% in [19] and 69.5% in assay [20].
